Test results reported in PubChem BioAssay (NCI).
About 83,000 compounds went through this panel and 20% of them were active in at least one assay; those are over-represented in the sample as a whole.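 A percent growth of 40 corresponds to 60% growth inhibition; 0 means no net growth; -100 means all cells died. Active threshold: below 10.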 Active and inactive are the calls of the source.

How the values were obtained:
Assay in all cases: NCI-60 one-dose screen, 48 h (100 = growth as untreated, 0 = no growth, -100 = all killed)
Settings in all cases: 10 µM unless noted
[1] = test system: HCT-15 colon
[2] = test system: HT29 colon
[3] = test system: SNB-75 CNS
[4] = test system: SNB-19 CNS
[5] = test system: U251 CNS
[6] = test system: PC-3 prostate
[7] = test system: SK-MEL-5 melanoma
[8] = test system: UACC-62 melanoma
[9] = test system: LOX IMVI melanoma
[10] = test system: SK-MEL-28 melanoma

Measured: growth

COc1ccc(OC)c(CCn2cncc2-c2c[nH]c3ccc(Cl)cc23)c1
active: [7] -19.8%
inactive: [1] 32.8% | [2] 10.1% | [3] 21.4% | [4] 60.4% | [5] 47.1% | [6] 39.1% | [8] 40.7% | [9] 47.3% | [10] 67.7%

NC1=NC2(CCCC2)N(c2ccc(S(=O)(=O)Nc3nccs3)cc2)C(N)=N1
inactive: [1] 100% | [2] 109% | [3] 112% | [4] 100% | [5] 104% | [6] 102% | [7] 100% | [8] 98.9% | [9] 99% | [10] 105%

Cc1ccc(-c2csc(N/N=C/c3cccs3)n2)cc1
inactive: [1] 59.1% | [2] 99.4% | [3] 81.9% | [4] 101% | [5] 85.8% | [6] 68.2% | [7] 72.8% | [8] 88.9% | [9] 94.5% | [10] 102%

Cc1csc(/N=C(N)/N=C(\N)c2cccc(C#N)c2)n1
inactive: [1] 39.3% | [2] 62.4% | [3] 59.5% | [4] 72.3% | [5] 64.7% | [6] 77.4% | [7] 85.7% | [8] 52.1% | [9] 78.1% | [10] 74.6%

O=C(O)c1ccc(-n2c(=O)n(-c3cccc(C(F)(F)F)c3)c(=O)c3cc(-c4ccc(F)cc4F)ccc32)cc1
inactive: [1] 10.4% | [2] 48.5% | [4] 13.4% | [5] 11.1% | [10] 26.1%
active: [3] -12.1% | [6] 3.4% | [7] -60.4% | [8] -3.72% | [9] 5.95%

NC1[C@H]2CN(c3cnc(C(=O)Nc4cc(F)cc5cccnc45)cn3)C[C@@H]12 (stereo not given in full)
inactive: [1] 32.2% | [2] 26.9% | [3] 56.7% | [4] 75.2% | [5] 60.7% | [6] 65.7% | [7] 89% | [8] 92.1% | [9] 71.5% | [10] 86.1%

NC(=O)c1c(NC(=O)c2ccc(C(F)(F)F)cc2)sc2c1CCC(=O)C2
active: [1] -21.2% | [2] 0.0943% | [3] -7.54% | [5] 7.99% | [6] -6.96% | [7] -27.2% | [8] -24.9% | [9] -37.2% | [10] 4.03%
inactive: [4] 16.3%

O=C1Nc2cc(Cl)ccc2/C1=C\c1ccc(OCc2ccccc2)cc1
inactive: [1] 95% | [2] 105% | [3] 73.3% | [4] 103% | [5] 104% | [6] 88.2% | [7] 97.2% | [8] 95.9% | [9] 92.7% | [10] 103%

C#Cc1nc(/C=C/C(=O)NO)cs1
inactive: [1] 76.3% | [4] 93.4% | [6] 70.5% | [7] 63.3% | [8] 57.9% | [10] 60.9%
active: [2] 7.85% | [3] -94.4% | [5] -5.41% | [9] -90.7%

C#CCOc1ccc(-c2csc(NC(=O)C=C)n2)cc1NS(=O)(=O)c1cccc2c(N(C)C)cccc12
inactive: [2] 12.6% | [4] 71.2% | [5] 47.7% | [6] 53.6% | [7] 63.6% | [8] 37.1% | [10] 14.9%
active: [1] -9.26% | [3] 1.15% | [9] -91%

Cc1cc(=O)[nH]c(O)c1C#N
inactive: [1] 103% | [2] 110% | [3] 87% | [4] 101% | [5] 100% | [6] 97.1% | [7] 102% | [8] 91.7% | [9] 95.1% | [10] 108%

CN1CCN(Cc2ccc(/C=N/Nc3ccnc4cc(Cl)ccc34)cc2)CC1
inactive: [1] 38.2% | [2] 42.5% | [3] 99% | [4] 98.2% | [5] 84.6% | [6] 75.8% | [7] 94.3% | [8] 104% | [9] 15.3% | [10] 98%
